High-throughput results from PubChem.
KB-V1 cytotox – KB-V1 MDR subline cytotoxicity | Potency, µM (top dose mostly 46.1 µM), hits mostly cytotoxic | AID 1347076 | KB-V1 MDR cells viability, CellTiter-Glo, 72 h | actives 3.4% (n = 400,000); further: nearly all actives have a fitted effect of over 60% in size
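In this primary screen, KB-V1 cells overexpressing P-gp are incubated with library compounds (lowest to highest concentration) for 72 h at 37 degrees C before a luminescent ATP viability read.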
TSG101-PTAP inh – blocks PTAP/TSG101 interaction to inhibit HIV-1 budding | Fluorescence polarization, FITC-PTAP peptide / Tsg101 binding | 340,000 tested, under 10 active | AID 493005 | Potency, µM (top dose mostly 115 µM), actives largely listed as inhibitors | Q99816; active means well fitted inhibition curve with a large enough effect in the main read-out, with a control signal flat, not every such curve was filed as active; inconclusive means small, poorly fitted or top-dose-only effect, or effect the other way, or a change in a side signal; inactive means no such curve, though single readings can be large or run the other way
Target sequence (Q99816 whole entry, looked up): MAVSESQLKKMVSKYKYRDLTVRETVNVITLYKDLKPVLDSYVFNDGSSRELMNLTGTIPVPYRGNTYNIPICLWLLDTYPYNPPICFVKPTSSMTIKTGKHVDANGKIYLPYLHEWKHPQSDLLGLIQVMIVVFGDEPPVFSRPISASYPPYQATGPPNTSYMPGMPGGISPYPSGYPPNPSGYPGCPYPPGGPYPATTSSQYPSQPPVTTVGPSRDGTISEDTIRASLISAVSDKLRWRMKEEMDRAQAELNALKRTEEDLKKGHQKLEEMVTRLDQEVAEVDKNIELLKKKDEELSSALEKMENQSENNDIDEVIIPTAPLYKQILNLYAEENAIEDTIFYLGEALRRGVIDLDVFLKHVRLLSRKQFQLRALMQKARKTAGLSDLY
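Compounds were pin-transferred onto Tsg101 binding domain (10 uM final) in HEPES pH 7.5 buffer, then FITC-PTAP peptide was added at 50 nM final. After 20 min at RT, polarization reported peptide displacement across a qHTS concentration series.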
KB-3-1 cytotox – KB-3-1 parental cell cytotoxicity; KB-3-1 viability, CellTiter-Glo ATP luminescence, 72 h; Potency, µM (titrated, usually from 46.1 µM), usual class: cytotoxic; actives 1.4% (n = 400,000); further: nearly all actives have a fitted effect of over 60% in size
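Multi-concentration cytotoxicity screen in KB-3-1 cells grown in DMEM lacking phenol red with 10% FBS. After 72 h at 37 °C with compound, ATP-dependent luminescence was recorded.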
MCF10A rereplic – inducers of DNA re-replication in MCF 10A breast cells; MCF 10A DNA re-replication, Hoechst nuclear intensity, 48 h; Potency, µM (doses to about 46.1 µM), actives largely listed as activators; actives 2.9% (n = 350,000); further: nearly all actives have a fitted effect of over 50% in size
SW480 rerep – induces DNA re-replication in SW480 colon adenocarcinoma cells | actives 1.8% (n = 340,000) | Potency, µM (titrated, usually from 46.1 µM), hits mostly activators | AID 624297 | SW480 DNA re-replication, Hoechst DNA content imaging, 48 h; further: nearly all actives have a fitted effect of over 55% in size
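Compounds, transferred as 23 nL by pin tool, were incubated with cells for 48 hr; DNA content per nucleus was then quantified by Hoechst staining and fluorescence plate imaging.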
RGS4 inhibitor – human RGS4 inhibition. P49798. Transcreener GDP fluorescence polarization, RGS4-accelerated GTP hydrolysis. Potency, µM (series often up to 114 µM), most hits filed as inhibitors. actives 0.039% (n = 390,000). AID 504845; further: nearly all actives have a fitted effect of over 75% in size
Target sequence (P49798 whole entry, looked up): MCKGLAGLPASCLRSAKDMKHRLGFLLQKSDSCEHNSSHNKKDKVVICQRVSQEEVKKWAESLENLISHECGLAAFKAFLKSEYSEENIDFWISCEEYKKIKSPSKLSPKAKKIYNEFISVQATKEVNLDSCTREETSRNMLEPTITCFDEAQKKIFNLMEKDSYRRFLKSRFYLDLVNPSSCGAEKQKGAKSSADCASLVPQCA
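MLSMR compounds (23 nl, pin-transferred) preincubated 10 min at room temperature with a 500nM (2x) first reagent, then RGS4 at 900nM (2x) plus Transcreener GDP mix added; fluorescence polarization (620/688 nm) read before and after 90 min at 30 °C.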
Of the large screens only hits and unclear results are named; the others gave an inactive call. Compounds with a hit are over-represented: about 6.6% of the library has one in this group of screens. Unless noted, the call rests on the fitted dose curve; in most records, active means well fitted curve in the direction sought with a large enough effect; inconclusive means small, poorly fitted or top-dose-only effect, or another doubt; inactive means no such curve, though single readings can be large; an effect the other way counts as inactive or inconclusive.

Cn1c(C2CCCCC2)nc2ccccc21	MCF10A rereplic inconclusive
O=C(Nc1ccc(-c2nc3ccccc3[nH]2)cc1)c1ccc(Oc2ccccc2)cc1	none (no result: TSG101-PTAP inh, MCF10A rereplic, SW480 rerep, RGS4 inhibitor)
Cc1ccc(Cn2c(CNS(=O)(=O)c3ccc(Cl)s3)nc3cccnc32)cc1	none (no result: KB-V1 cytotox, TSG101-PTAP inh, KB-3-1 cytotox, MCF10A rereplic, SW480 rerep)
CCN(CC)C(=O)CSc1nc2c(sc(=S)n2-c2ccccc2)c(=O)[nH]1	KB-V1 cytotox inconclusive, MCF10A rereplic 0.65µM
CN(C)c1ccc(CNC(=O)c2ccccc2NC(=O)c2nsc3ccccc23)cc1	none (no result: TSG101-PTAP inh, MCF10A rereplic, SW480 rerep)
O=c1c2c(nc3c(-c4cccc5ccccc45)c[nH]n13)CCC2	MCF10A rereplic 11µM
Cc1ccccc1CNC(=O)CCCn1c(=O)c2cccn2c2ccccc21	none (no result: KB-V1 cytotox, TSG101-PTAP inh, KB-3-1 cytotox, MCF10A rereplic, SW480 rerep)
COc1ccc(-c2nnn(CC(=O)N(CC(=O)NC3CCCC3)Cc3cccs3)n2)cc1OC	KB-V1 cytotox 12µM
COc1ccc(-c2nnn(CC(=O)N(Cc3cccs3)C(C)C(=O)NC3CCCC3)n2)cc1OC (stereo not given)	KB-V1 cytotox 2.1µM
O=C(c1cc(COc2ccc(F)cc2Cl)on1)N1CCCC(OCc2cccnc2)C1 (stereo not given)	KB-V1 cytotox 9.2µM
Oc1ccc(N2CCN(c3ncnc4sc5c(c34)CCC5)CC2)cc1	MCF10A rereplic 13µM, SW480 rerep inconclusive
CC(C)(C)NC(=O)C(c1ccco1)N(C(=O)Cn1nnc(-c2ccc(F)cc2)n1)c1ccccc1 (stereo not given)	KB-V1 cytotox 3.66µM, KB-3-1 cytotox inconclusive
Cc1ccnc(Nc2nc(-c3c(C)nc4sccn34)cs2)c1	KB-V1 cytotox inconclusive, KB-3-1 cytotox inconclusive, MCF10A rereplic inconclusive
CNC(=O)c1ccc(S(=O)(=O)c2ccc(Cl)cc2)c(NC(C)=O)c1	none
O=c1cccccc1NCc1ccccc1	none
CC(C)C(NC(=O)c1ccccc1)C(=O)OCC(=O)N1CCCCC1 (stereo not given)	none
N/C(=N\c1nnc(-c2ccncc2)s1)Nc1ccc(Cl)c(Cl)c1	none (no result: TSG101-PTAP inh, MCF10A rereplic, SW480 rerep, RGS4 inhibitor)
Cc1ccc2c(C)c(C(=O)N(Cc3ccc(N(C)C)cc3)Cc3ccco3)oc2c1C	none (no result: KB-V1 cytotox, TSG101-PTAP inh, KB-3-1 cytotox, MCF10A rereplic, SW480 rerep)
Cc1ccc(Nc2nc(-c3c(C)nc4ncccn34)cs2)cc1	KB-V1 cytotox 0.33µM, KB-3-1 cytotox 0.0058µM, MCF10A rereplic inconclusive, SW480 rerep 0.058µM, RGS4 inhibitor inconclusive
O=C(c1csc2ccccc12)N1CCN(c2ccc(Cl)c(Cl)c2)CC1	none
CCCNC(=S)N1CCC(Cc2ccccc2)CC1	none
CCOC(=O)[C@]12CCC=C1N(Cc1cccc3ccccc13)C(=O)[C@H](CC(=O)N1CCCCC1)C2	KB-V1 cytotox inconclusive (no result: TSG101-PTAP inh, MCF10A rereplic, SW480 rerep, RGS4 inhibitor)
COc1cccc(-c2nc(CS(=O)(=O)CC(=O)Nc3c(C)cc(C)cc3C)c(C)o2)c1	none (no result: TSG101-PTAP inh, MCF10A rereplic, SW480 rerep)
CCn1c(SCC(=O)Nc2ccccc2N2CCOCC2)nnc1-c1ccccc1	KB-V1 cytotox 18µM
COc1ccc2c(C)c(CCC(=O)NCc3cccc(Cl)c3)c(=O)oc2c1	none (no result: TSG101-PTAP inh, MCF10A rereplic, SW480 rerep)
COc1ccc(C2c3c(n(C)c4ccccc34)C(=O)N2CC(=O)Nc2ccc(Cl)cc2)cc1 (stereo not given)	none (no result: TSG101-PTAP inh, MCF10A rereplic, SW480 rerep)
Cc1cc(N2CCN(C)CC2)nc2ccc(NC(=O)Nc3ccccc3Cl)cc12	KB-3-1 cytotox inconclusive (no result: TSG101-PTAP inh, MCF10A rereplic, SW480 rerep)
COc1ccc(-c2nnn(CC(=O)N(CC(=O)NC3CCCC3)Cc3ccco3)n2)cc1OC	none
Cc1cccc(CSc2ncc(Cl)c(C(=O)Nc3sc4c(c3C#N)CCCC4)n2)c1	none (no result: TSG101-PTAP inh, MCF10A rereplic, SW480 rerep)
COc1ccccc1N(CC(=O)N/N=C(\C)c1cccc(Br)c1)S(C)(=O)=O	KB-V1 cytotox 21µM
Cc1ccc(Nc2nc(N)nc(-c3oc4ccccc4c3C)n2)cc1	KB-V1 cytotox inconclusive, KB-3-1 cytotox 0.18µM, MCF10A rereplic inconclusive, SW480 rerep inconclusive
CCOc1ccc(NC(=O)Cn2c(=O)n(Cc3ccco3)c(=O)c3ccc(C(=O)NC4CCCC4)cc32)cc1	KB-V1 cytotox inconclusive (no result: TSG101-PTAP inh, MCF10A rereplic, SW480 rerep)
CC(C)(O)CN(C(=O)C(c1ccccc1)c1ccccc1)C1CCCCC1	KB-V1 cytotox 13µM
CCOc1ccc(C(=O)Nc2ccc3nc(SCC(=O)N4CCc5ccccc54)sc3c2)cc1	none (no result: TSG101-PTAP inh, MCF10A rereplic, SW480 rerep)
